Measurements from the supplement of paper PMC6555819.

Columns and labels:
Assay in all cases: PBM binding z-score (relative to random genomic background probes); higher = stronger binding; sequences stand for … in GC…GCGATTGACAGCGTAGAATGAAGG
[1] = tested on: FXR:RXRa (NR concentration 270 nM, RXRa partner concentration 90 nM)
How it was run: (§1)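 Ligand-free nuclear receptor dimers were applied to custom Agilent 4×180K protein-binding microarrays whose double-stranded probes carried direct-repeat seeds, single-nucleotide variants, half-site ablations and random human genomic background sequences in 34-nt variable regions. Incubation lasted 1 h. Binding z-scores were computed against the random background probes from regression-normalized fluorescence.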

[2] = tested on: LXRa:RXRa (NR concentration 270 nM, RXRa partner concentration 90 nM)
How it was run: as §1

[3] = tested on: LXRa homodimer (NR concentration 270 nM)
How it was run: as §1

[4] = tested on: LXRb:RXRa (NR concentration 270 nM, RXRa partner concentration 90 nM)
How it was run: as §1

[5] = tested on: LXRb homodimer (NR concentration 270 nM)
How it was run: as §1

[6] = tested on: PPARa:RXRa (NR concentration 270 nM, RXRa partner concentration 90 nM)
How it was run: as §1

[7] = tested on: PPARg:RXRa (NR concentration 180 nM, RXRa partner concentration 90 nM)
How it was run: as §1

[8] = tested on: PPARg:RXRa 270nM:90nM, anti-RXR (NR concentration 270 nM, RXRa partner concentration 90 nM)
How it was run: as §1

[9] = tested on: PPARg:RXRa 30nM:10nM, anti-RXR (NR concentration 30 nM, RXRa partner concentration 10 nM)
How it was run: as §1

[10] = tested on: PPARg:RXRa 90nM:30nM, anti-RXR (NR concentration 90 nM, RXRa partner concentration 30 nM)
How it was run: as §1

[11] = tested on: PPARg:RXRa DBDmut IVT, anti-RXR (DBD mutation: RXRa K156A/R161A, NR concentration 270 nM, RXRa partner concentration 90 nM)
How it was run: as §1

[12] = tested on: PPARg:RXRa IVT, anti-PPARg (NR concentration 270 nM, RXRa partner concentration 90 nM)
How it was run: as §1

[13] = tested on: PPARg DBDmut:RXRa IVT, anti-PPARg (DBD mutation: PPARg1 K132A/R137A, NR concentration 270 nM, RXRa partner concentration 90 nM)
How it was run: as §1

[14] = tested on: PPARg DBDmut IVT, anti-PPARg (DBD mutation: PPARg1 K132A/R137A, NR concentration 270 nM)
How it was run: as §1

[15] = tested on: PPARg homodimer (NR concentration 180 nM)
How it was run: as §1

[16] = tested on: PXR:RXRa (NR concentration 270 nM, RXRa partner concentration 90 nM)
How it was run: as §1

[17] = tested on: PXR homodimer (NR concentration 270 nM)
How it was run: as §1

[18] = tested on: RARa:RXR (NR concentration 270 nM, RXRa partner concentration 90 nM)
How it was run: as §1

[19] = tested on: RARa homodimer (NR concentration 270 nM)
How it was run: as §1

[20] = tested on: RARb:RXRa (NR concentration 270 nM, RXRa partner concentration 90 nM)
How it was run: as §1

Row | Sequence | PBM binding z-score [1] | PBM binding z-score [2] | PBM binding z-score [3] | PBM binding z-score [4] | PBM binding z-score [5] | PBM binding z-score [6] | PBM binding z-score [7] | PBM binding z-score [8] | PBM binding z-score [9] | PBM binding z-score [10] | PBM binding z-score [11] | PBM binding z-score [12] | PBM binding z-score [13] | PBM binding z-score [14] | PBM binding z-score [15] | PBM binding z-score [16] | PBM binding z-score [17] | PBM binding z-score [18] | PBM binding z-score [19] | PBM binding z-score [20]
1 | CAAACTAGGTTACCGGAAGGTCAAAGTCCGCATG | 4.06 | 5.04 | 4.5 | 4.05 | 1.13 | 4.85 | 6.22 | 5.55 | 2.78 | 4.83 | 7.31 | 6.8 | 1.12 | 1.42 | 4.03 | 4.47 | 1.65 | 5.36 | 1.39 | 3.9
2 | CCTACTGGACCAAAAAGGTCATTGATGCCGATAA | 3.74 | 4.82 | 4.22 | 4.55 | 1.28 | 4.55 | 2.13 | 3.38 | 1.31 | 2.53 | 1.82 | 2.46 | -0.0112 | -0.226 | 4.04 | 4.77 | 2.35 | 5.09 | 3.15 | 3.96
3 | AGAATGAGGTTACCAAAGATCAGGGGAACGCTTG | 1.87 | 6 | -0.402 | 3.15 | -0.39 | 3.44 | 2.74 | 2.72 | 1.04 | 2 | 3.68 | 3.55 | 0.871 | 0.161 | 0.699 | 1.59 | -0.0783 | 2.04 | 0.232 | 2.18
4 | CCTTACGGGTCATTCCAGGTTATAGCATCGGAGT | 6.28 | 7.32 | 2.01 | 4.7 | 0.548 | 4.94 | 3.32 | 4.21 | 1.14 | 2.4 | 2.86 | 3.39 | 0.145 | -0.0638 | 1.34 | 5.52 | 0.529 | 3.91 | 0.74 | 3.51
5 | TCTGCTAGGTCAACGATAGTCAGCTAATCTGCTA | 3.23 | 2.35 | -0.23 | 1.4 | -0.0504 | 3.14 | 2.53 | 3.15 | 1.95 | 2.82 | 4.19 | 4.2 | 0.616 | 0.703 | 0.481 | 1.31 | -0.482 | 1.98 | -0.872 | 3.99
6 | ATCTCTAGGTAAATTTCAGTGAAAGATCGATAGA | 0.175 | 0.31 | 0.359 | 0.199 | 0.934 | 0.102 | 0.408 | 0.671 | 0.581 | 0.833 | 1.2 | 1.5 | 1.22 | 1.58 | 0.671 | 0.0865 | 0.265 | 0.745 | 1.29 | -0.125
7 | AATACAGTGTCATCGTAGGCCAGAGTACGCACAG | 0.397 | 1.79 | -0.224 | 0.401 | -0.022 | 0.815 | 1.05 | 0.517 | 0.42 | 0.495 | 0.125 | 1.2 | 1.33 | -0.183 | -0.106 | 0.441 | -0.156 | 0.969 | 0.337 | 1.21
8 | TCTAGTGGGTCACGGAGGTCACACACGACGGGTA | 6.17 | 5.14 | 2.85 | 4.62 | 0.568 | 5.74 | 9.39 | 7.63 | 5.61 | 7.51 | 7.01 | 7.92 | 1.74 | 0.78 | 4.58 | 5.92 | 5.35 | 6.43 | 2.44 | 4.78
9 | ATCTCTCGGTAAAAGTTCAGTGAATCCCGAGGAT | 0.576 | 1.16 | 1.29 | 1.07 | 1.12 | 2.92 | 3.81 | 5.71 | 3.76 | 6.34 | -0.48 | 1.24 | 1.23 | 1.28 | 1.06 | 1.92 | 1.71 | 0.639 | 0.811 | 2.4
10 | GGAACGAGGGCATGTTGATAGCAGAGTTTGATGG | 0.438 | -0.0957 | 0.0371 | 0.12 | -0.293 | 0.843 | 0.848 | 0.668 | 0.0112 | -0.104 | 2.6 | 1.79 | 0.588 | -0.313 | 0.877 | 0.633 | 0.542 | 0.117 | 0.262 | 1.81
11 | ATCTGTAGGTAAAGATAGTTCAGTGAATGCAAAT | 0.274 | 4.33 | 0.422 | 0.986 | 0.477 | 0.733 | 0.782 | 0.571 | 0.256 | 0.391 | 1.63 | 1.5 | 0.849 | 0.832 | 0.977 | 1.03 | 0.786 | 0.946 | 0.896 | 0.675
12 | CCTAGCAGCCCAGGGTCACTCAAGCATTTCGCTT | 2.06 | 1.93 | -0.213 | 2.17 | -0.762 | 2.99 | 0.0606 | 0.885 | -0.586 | 0.325 | -0.614 | 0.169 | -1.11 | -1.49 | 1.2 | 2.56 | 0.192 | 3.27 | 0.00809 | 2.4
13 | TCTCGGAGGACACGAAAGGACAGAGCTCGACATC | 0.793 | 0.0695 | -0.281 | -0.358 | -0.815 | -0.148 | 0.542 | 0.751 | 1.85 | 1.34 | 1.47 | 0.125 | -0.295 | -0.96 | -0.288 | -0.168 | -0.334 | 0.0232 | -0.282 | 2.03
14 | ATATGTCGGTTACATCCGGGTCATTCAGGCTATG | 1.65 | 2.86 | 1.27 | 1.92 | 0.559 | 2.79 | 1.55 | 1.48 | 0.573 | 1.09 | 2.55 | 3.18 | 2.61 | 1.84 | 1.05 | 2.85 | 2.72 | 2.88 | 0.00144 | 1.91
